Measurements: PubChem BioAssay (NCATS)
Results filed as inconclusive are left out. The source made the active and inactive calls. Unless noted, the call rests on the fitted dose curve; in most records, active means well fitted curve in the direction sought with a large enough effect; inconclusive means small, poorly fitted or top-dose-only effect, or another doubt; inactive means no such curve, though single readings can be large; an effect the other way counts as inactive or inconclusive.

What was measured:
[1] = Validation of Assay for Modulators of Lamin A Splicing (AID 1459; active means well fitted curve in the direction sought with a large enough effect in the signal ratio; the % refers to the signal ratio;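 further: cells exposed to compound for two days before reading; 0% is about no effect; ratio rise marks activators and ratio drop marks inhibitors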)
In short: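 Splicing correction read as GFP (500-530 nm) over DsRed2 (575-640 nm) object intensity after 48 h compound exposure of reporter HeLa S3 clones (600 cells/well, 2% FBS medium); ancitabine and cycloheximide titrations, 0.5% DMSO as vehicle.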

[2] = qHTS Assay for Lipid Storage Modulators (AID 1519; calls by dose curve); details: Drosophila S3 cells, BODIPY lipid droplet/cell ratio, laser cytometry, cells loaded with oleic acid
In short: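 Cells seeded at 5,000 per well were treated with compounds over a concentration series and loaded with oleic acid (400 uM, as added). Lipid droplet fluorescence (488 nm excitation, 500-530 nm channel) was read by laser-scanning cytometry and normalized to 20 uM Triacsin C.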

[3] = molecular target: DNA repair nuclease/redox regulator APEX1 (Homo sapiens) (UniProt P27695); assay: qHTS Validation Assay for Inhibitors of the Human Apurinic/apyrimidinic Endonuclease 1 (APE1) (AID 1705;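 further: TAMRA fluorescence gain over two minutes as APE1 cuts a quenched THF abasic duplex; on the % scale 0 is the no-effect control and ±100 the full control effect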)
DNA repair nuclease/redox regulator APEX1 (Homo sapiens), sequence (P27695 whole entry, looked up): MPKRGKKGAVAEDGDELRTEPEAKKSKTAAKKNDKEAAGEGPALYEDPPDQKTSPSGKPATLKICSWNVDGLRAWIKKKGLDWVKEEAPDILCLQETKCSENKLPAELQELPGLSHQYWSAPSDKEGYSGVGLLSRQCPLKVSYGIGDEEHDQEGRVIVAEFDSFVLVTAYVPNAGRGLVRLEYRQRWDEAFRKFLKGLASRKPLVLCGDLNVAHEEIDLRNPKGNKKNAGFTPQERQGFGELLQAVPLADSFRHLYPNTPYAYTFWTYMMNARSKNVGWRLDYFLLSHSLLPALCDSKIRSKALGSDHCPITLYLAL
In short: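 Activity read as rising fluorescence (598 nm emission, 525 nm excitation) from incision of a TAMRA/BHQ-2 duplex carrying a THF abasic site (50 nM). Compound and enzyme sat 15 min at RT before substrate start; signal change between first and third 60-s reads.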

[4] = Counterscreen for APE1 Inhibitors: Fluorescent Dye Displacement Validation Assay (AID 1707);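 further: plate controls were ThO with dsDNA and no compound for no effect and ThO without dsDNA for full effect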
In short: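 Loss of Thiazole Orange fluorescence marks promiscuous DNA binders. The dye (250 nM) is mixed with 50 nM abasic-site dsDNA in pH7.5 Tris buffer containing MgCl2, then compounds are added and emission is read once.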

[5] = molecular target: Endonuclease 4 (Escherichia coli (strain K12)) (UniProt P0A6C1); assay: Counterscreen for APE1 Inhibitors: qHTS Validation Assay for Inhibitors of Endonuclease IV (AID 1708); further: on the % scale 0 is the no-effect control and ±100 the full control effect
In short: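 Measured as reaction progress, the fluorescence gain between first and third kinetic reads after adding 50 nM TAMRA/BHQ-2 THF duplex to 2 nM enzyme preincubated 15 min with compound; 2 mM MgCl2, pH 7.5.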

[6] = qHTS for differential inhibitors of proliferation of Plasmodium falciparum line GB4 (AID 1816); details: Potency: Plasmodium falciparum GB4 proliferation inhibition;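 further: parasite growth measured after 72 h incubation; 0% = vehicle DMSO and -100% = reference inhibitor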
[7] = qHTS for differential inhibitors of proliferation of Plasmodium falciparum line 3D7 (AID 1876);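 further: parasite growth measured after three days of culture; 0% = vehicle wells and -100% = reference inhibitor wells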
[8] = qHTS for differential inhibitors of proliferation of Plasmodium falciparum line D10 (AID 1877);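 further: parasites grown with compound for 72 h before DNA staining; plate controls were vehicle wells for no effect and reference inhibitor wells for full effect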
[9] = qHTS for differential inhibitors of proliferation of Plasmodium falciparum line Dd2 (AID 1882); details: Potency: Plasmodium falciparum Dd2 proliferation inhibition;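 further: compound exposure of 72 h on infected erythrocytes; plate controls were DMSO vehicle for no effect and 0.29 µM artemisinin for full effect; nearly all actives have a fitted effect of over 65% in size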
In short: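 RBC culture, 0.3% parasitemia / 2.5% Hct final; cpd added by pin tool in DMSO; 72 h, 37 C, 5% CO2; lysis buffer + SYBR Green I, o/n RT dark; FI 485/535; norm. to artemisinin 0.29 uM and DMSO.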

[10] = qHTS for differential inhibitors of proliferation of Plasmodium falciparum line HB3 (AID 1886); details: Potency: Plasmodium falciparum HB3 proliferation inhibition;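 further: parasites grown with compound for 72 h before SYBR Green readout; plate controls were vehicle for no effect and reference inhibitor for full effect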
[11] = qHTS Assay for Modulators of Human Peripheral Myelin Protein 22 (PMP22) Expression/Activity (AID 1967; active means well fitted curve in the direction sought with a large enough effect in the signal ratio; the % refers to the signal ratio;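 further: 0% = untreated cells and 100% end not stated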)
In short: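 Readout is the corrected green/red luminescence ratio after 24 h compound exposure, normalised to untreated cells (0%). Engineered MSC80 mouse Schwann cells express green luciferase from the mouse Pmp22 promoter and red luciferase from EF-alpha as internal control.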

[12] = molecular target: ATP-dependent DNA helicase Q1 (Homo sapiens) (UniProt P46063); assay: qHTS Validation Assay for Inhibitors of RecQ-Like Dna Helicase 1 (RECQ1) (AID 2353);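 further: plate controls were DMSO vehicle for no effect and enzyme-free control for full effect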
ATP-dependent DNA helicase Q1 (Homo sapiens), sequence (P46063 whole entry, looked up): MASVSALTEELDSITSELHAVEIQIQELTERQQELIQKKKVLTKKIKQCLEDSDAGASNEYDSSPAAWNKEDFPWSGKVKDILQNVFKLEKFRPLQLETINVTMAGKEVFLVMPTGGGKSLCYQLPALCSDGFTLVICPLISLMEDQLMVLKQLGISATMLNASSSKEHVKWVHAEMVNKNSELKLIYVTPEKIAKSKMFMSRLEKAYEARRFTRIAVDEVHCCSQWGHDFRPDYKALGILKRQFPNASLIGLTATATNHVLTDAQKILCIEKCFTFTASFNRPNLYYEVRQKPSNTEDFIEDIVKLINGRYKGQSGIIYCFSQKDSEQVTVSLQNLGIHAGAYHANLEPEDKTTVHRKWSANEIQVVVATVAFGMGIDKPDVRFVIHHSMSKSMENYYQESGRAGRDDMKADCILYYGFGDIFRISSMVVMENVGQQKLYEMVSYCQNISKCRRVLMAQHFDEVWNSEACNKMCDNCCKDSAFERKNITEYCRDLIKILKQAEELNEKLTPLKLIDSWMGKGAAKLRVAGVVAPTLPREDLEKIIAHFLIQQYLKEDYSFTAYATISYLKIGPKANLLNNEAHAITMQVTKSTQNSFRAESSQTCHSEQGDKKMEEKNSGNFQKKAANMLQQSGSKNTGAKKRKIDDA
In short: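 RECQ1T1 50 nM; forked duplex (20 bp + 30-nt ss tails) 200 nM, ATP 2 mM final; pH 8.0, 2 mM MgCl2, 2.5 ug/ml poly(dI-dC); 15 min compound preincubation; discontinuous kinetic read over 2 h at RT.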

[13] = Cytometric Cell-Based qHTS for Inhibitors of the mTORC1 Signaling Pathway in MEF (Tsc2-/-, p53-/-) Cells (AID 2660);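 further: Tsc2 and p53 null MEFs carrying empty vector with compound for 24 h; percent of cells above a phospho-rpS6 to PI ratio cutoff in each well; plate controls were DMSO for no effect and rapamycin for full effect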
In short: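 Percent of cells positive for normalized phospho-S6 staining is reported, with the cutoff set from rapamycin (7.5 nM) versus DMSO wells. Tsc2-/-, p53-/- MEFs received compound for 24 hrs.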

[14] = High Content Imaging Cell-Based qHTS for Inhibitors of the mTORC1 Signaling Pathway in MEF (Tsc2-/-, p53-/-) Cells (AID 2666); details: at 38.3 µM (top of the series);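 further: percent of cells scored positive for phospho-rpS6 Ser235/236 immunostaining by imaging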
In short: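 Inhibition of rpS6 phosphorylation is measured by immunofluorescence imaging in empty-vector Tsc2-/-, p53-/- mouse embryonic fibroblasts after 24 hrs compound exposure at 37 degree Celsius. Results are reported as % positive cells per well.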

[15] = High Content Imaging Cell-Based qHTS for Inhibitors of the mTORC1 Signaling Pathway in MEF Cells (AID 2667);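 further: Tsc2-/- p53-/- MEFs stably re-expressing wild-type Tsc2 exposed 24 h; plate controls were DMSO wells for no effect and rapamycin control wells for full effect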
In short: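 Fixed-cell imaging of phospho-S6 (Ser235/236, Alexa-488) after 24 hrs of compound treatment at 37 degree Celsius. Signal was normalized to Hoechst, and thresholds from the highest and lowest wells split cells into % active versus % non-active.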

[16] = Cytometry Cell-Based qHTS for Inhibitors of the mTORC1 Signaling Pathway in MEF cells (AID 2668);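 further: Tsc2-/- p53-/- mouse embryonic fibroblasts stably re-expressing wild-type Tsc2; percent cells positive for phospho-rpS6 Ser235/236 relative to propidium iodide stain; plate controls were DMSO wells for no effect and 7.5 nM rapamycin control wells for full effect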
In short: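 Phospho-rpS6 (Ser235/236) immunofluorescence over PI signal, scored as % positive cells using thresholds from 7.5 nM rapamycin and DMSO wells, after 24 h compound exposure of WT-Tsc2-rescued Tsc2-/-, p53-/- MEFs. PI cell count recorded for viability.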

[17] = Validation screen for small molecules that induce DNA re-replication in MCF 10A normal breast cells (AID 463097); further: 0% is about no effect; nearly all actives have a fitted effect of over 60% in size
In short: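 Read-out is Hoechst total nuclear intensity by fluorescence scanning imager, flagging increased high-DNA-content nuclei. Compounds were incubated with MCF 10A cells for 48 hr (37 C, 5% CO2) before 40 min staining.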

[18] = molecular target: DNA polymerase III PolC-type (Bacillus subtilis (strain 168)) (UniProt P13267); assay: qHTS Validation Assay for the Inhibitors of DNA Replication in Gram-Positive Bacteria (AID 485295);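 further: reconstituted holoenzyme with PolC plus beta clamp SSB and primase; PicoGreen fluorescence of double-stranded DNA made on primed circular M13 template; 0% = DMSO wells and -100% = EDTA-quenched background wells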
In short: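 Double-stranded DNA product detected by PicoGreen fluorescence after EDTA quench. Compound incubated with B. subtilis holoenzyme (PolC, beta subunit, SSB, primase) before substrate addition; primed replication of M13Gori with dNTPs and NTPs at room temperature; DMSO defines 0% inhibition.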

[19] = molecular target: Tumor susceptibility gene 101 protein (Homo sapiens) (UniProt Q99816); assay: qHTS Validation Assay for Iinhibitors of HIV-1 Budding by Blocking the Interaction of PTAP/TSG101 (AID 485342; calls by dose curve; further: 0% is about no effect)
Tumor susceptibility gene 101 protein (Homo sapiens), sequence (Q99816 whole entry, looked up, the tested form may be a part): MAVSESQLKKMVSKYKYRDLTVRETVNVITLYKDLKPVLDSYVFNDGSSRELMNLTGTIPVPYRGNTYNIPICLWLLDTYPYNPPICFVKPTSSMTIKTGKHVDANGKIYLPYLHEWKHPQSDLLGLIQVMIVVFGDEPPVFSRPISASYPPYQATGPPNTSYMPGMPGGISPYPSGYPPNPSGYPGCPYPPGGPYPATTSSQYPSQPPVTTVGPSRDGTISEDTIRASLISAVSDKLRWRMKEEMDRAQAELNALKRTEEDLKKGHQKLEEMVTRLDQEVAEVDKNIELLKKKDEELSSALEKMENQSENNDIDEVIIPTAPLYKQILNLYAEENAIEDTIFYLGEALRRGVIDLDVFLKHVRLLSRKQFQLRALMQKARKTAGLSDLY
In short: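 Fluorescence polarization of 50 nM FITC-PTAP peptide bound to 10 uM Tsg101 binding domain was read after 20 min room-temperature incubation with compounds, in 10 mM HEPES pH 7.5, 0.15 M NaCl, 0.01% Tween 20.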

[20] = qHTS Validation Assay to Find Inhibitors of Chronic Active B-Cell Receptor Signaling (AID 485345; active means well fitted curve in the direction sought with a large enough effect in the main read-out, with a control signal flat, not every such curve was filed as active;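 further: 0% = untreated basal cells and 100% = 10 µM MG-132 proteasome inhibitor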)
In short: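 TMD8 ABC-DLBCL cells with dox-inducible green luciferase–IκBα fusion and red native luciferase; compounds 46 uM–3 nM, 4 h at 37C with doxycycline in 0.5% FBS IMDM. Green/red ratio normalized to basal and 10 uM MG-132.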

[21] = molecular target: Beta-2 adrenergic receptor (Homo sapiens) (UniProt P07550); assay: qHTS validation assay of beta-arrestin-biased ligands of beta2-adrenergic receptor (AID 485366); further: 0% is about no effect
In short: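 Screening used a titration range of up to 46 microM in a beta-arrestin recruitment Tango luciferase assay. Cells in 1% FBS medium were treated 18 hr at 37 degrees C, and luminescence was normalized to %Activity.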

[22] = molecular target: Thioredoxin reductase 1, cytoplasmic (Rattus norvegicus) (UniProt O89049); assay: qHTS Assay for Substrates of Mammalian Selenoprotein Thioredoxin Reductase 1 (TrxR1) (AID 488772);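 further: 0% is about no effect; a drop in NADPH fluorescence below the no-compound background marks a TrxR1 substrate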
Thioredoxin reductase 1, cytoplasmic (Rattus norvegicus), sequence (O89049 whole entry, looked up): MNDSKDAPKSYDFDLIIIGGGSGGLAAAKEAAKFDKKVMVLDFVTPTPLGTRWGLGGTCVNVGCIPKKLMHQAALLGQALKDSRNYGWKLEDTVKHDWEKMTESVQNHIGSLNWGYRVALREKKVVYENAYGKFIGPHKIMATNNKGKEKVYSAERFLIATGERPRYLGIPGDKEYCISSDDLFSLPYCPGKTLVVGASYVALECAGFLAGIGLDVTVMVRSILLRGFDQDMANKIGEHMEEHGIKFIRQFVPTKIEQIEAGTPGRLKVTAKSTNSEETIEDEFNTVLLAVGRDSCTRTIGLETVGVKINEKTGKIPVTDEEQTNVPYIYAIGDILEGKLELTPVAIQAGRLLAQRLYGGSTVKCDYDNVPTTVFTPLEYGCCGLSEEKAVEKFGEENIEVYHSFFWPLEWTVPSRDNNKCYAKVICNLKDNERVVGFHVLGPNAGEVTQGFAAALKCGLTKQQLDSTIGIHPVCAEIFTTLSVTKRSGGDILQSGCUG
In short: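 In this dual-purpose format, potential substrates are identified from the first fluorescence read after selenite addition, not from the 8-minute delta. Rat enzyme is preincubated with NADPH and then with compound at ~22 deg C.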

[23] = molecular target: Thioredoxin reductase 1, cytoplasmic (Rattus norvegicus) (UniProt O89049); assay: qHTS Assay for Inhibitors of Mammalian Selenoprotein Thioredoxin Reductase 1 (TrxR1) (AID 488773); details: Potency: inhibition;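 further: drop in NADPH fluorescence over an 8 min run after selenite addition; on the % scale 0 is the no-effect control and ±100 the full control effect; nearly all actives have a fitted effect of over 40% in size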
In short: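 Inhibition is scored from the loss of NADPH fluorescence between first and last reads of an 8-min kinetic run. Selenite (400 uM) was the substrate, added after 15 min compound preincubation at room temperature.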

[24] = molecular target: M-phase phosphoprotein 8 (Homo sapiens) (UniProt Q99549); assay: qHTS Validation Assay for Inhibitors for MPP8 Chromodomain Interactions with Methylated Histone Tails (AID 488949);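 further: AlphaScreen signal from MPP8 chromodomain bound to biotinylated H3K9me3 peptide; top concentration of the series differs between compounds; on the % scale 0 is the no-effect control and ±100 the full control effect; nearly all actives have a fitted effect of over 55% in size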
M-phase phosphoprotein 8 (Homo sapiens), sequence (Q99549 whole entry, looked up): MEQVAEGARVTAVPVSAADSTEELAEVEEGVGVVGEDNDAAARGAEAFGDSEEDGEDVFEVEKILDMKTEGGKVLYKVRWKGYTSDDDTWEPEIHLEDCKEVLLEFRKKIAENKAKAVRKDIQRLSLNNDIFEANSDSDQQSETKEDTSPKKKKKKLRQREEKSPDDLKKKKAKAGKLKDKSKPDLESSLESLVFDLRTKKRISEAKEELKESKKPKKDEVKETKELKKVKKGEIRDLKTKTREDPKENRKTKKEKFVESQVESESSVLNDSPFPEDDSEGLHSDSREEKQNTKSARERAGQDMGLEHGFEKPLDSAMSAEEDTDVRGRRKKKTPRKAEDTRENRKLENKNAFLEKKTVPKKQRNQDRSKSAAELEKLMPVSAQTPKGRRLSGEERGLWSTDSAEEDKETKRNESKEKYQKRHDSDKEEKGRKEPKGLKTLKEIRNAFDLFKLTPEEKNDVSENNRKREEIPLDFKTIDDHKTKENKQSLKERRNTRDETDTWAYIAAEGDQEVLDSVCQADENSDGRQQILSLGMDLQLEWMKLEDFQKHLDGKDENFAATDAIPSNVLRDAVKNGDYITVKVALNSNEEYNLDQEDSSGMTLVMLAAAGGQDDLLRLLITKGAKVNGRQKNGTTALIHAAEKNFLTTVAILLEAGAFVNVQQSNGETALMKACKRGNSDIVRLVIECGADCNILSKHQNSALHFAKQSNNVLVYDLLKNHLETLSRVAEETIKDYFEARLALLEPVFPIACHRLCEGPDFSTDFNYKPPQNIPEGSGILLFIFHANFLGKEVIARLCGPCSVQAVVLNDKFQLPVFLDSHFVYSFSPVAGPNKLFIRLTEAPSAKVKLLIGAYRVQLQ
In short: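 AlphaScreen proximity signal from streptavidin donor and Ni-chelate acceptor beads (10 ug/mL each) reported binding of MPP8 to trimethyl-K9 H3(1-18) peptide, both at 50 nM. The complex formed 30 min before a 30 min compound exposure at room temperature, in PBS pH 7.4.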

[25] = molecular target: Chromobox protein homolog 1 (Homo sapiens) (UniProt P83916); assay: qHTS Validation Assay for Inhibitors of HP1-beta Chromodomain Interactions with Methylated Histone Tails (AID 488953);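 further: loss of AlphaScreen luminescence from HP1-beta binding biotinylated H3K9me3 peptide; on the % scale 0 is the no-effect control and ±100 the full control effect; nearly all actives have a fitted effect of over 50% in size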
Chromobox protein homolog 1 (Homo sapiens), sequence (P83916 whole entry, looked up): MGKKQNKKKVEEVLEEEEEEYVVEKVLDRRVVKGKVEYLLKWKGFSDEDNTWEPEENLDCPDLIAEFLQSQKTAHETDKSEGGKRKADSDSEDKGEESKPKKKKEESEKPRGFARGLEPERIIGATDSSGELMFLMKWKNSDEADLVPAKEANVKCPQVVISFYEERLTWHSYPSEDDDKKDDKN
In short: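 AlphaScreen proximity readout: streptavidin donor and Ni-chelate acceptor beads, 10 ug/mL final, 30 min dark, RT. Complex of 50 nM HP1-beta and 50 nM b-H3(1-18)K9me3 formed 30 min, then compound-treated 30 min; PBS pH 7.4/0.01% Tween-20.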

[26] = molecular target: Methanococcus maripaludis chaperonin (MmCpn) (UniProt Q6LX38); assay: High-Throughput Screening for Modulators of Cytosolic Chaperonin Activity: MmCpn Primary Screen (AID 488978);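 further: 50 nM MmCpn enzyme hydrolysing 30 µM ATP at 37 °C; 0% is about no effect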
Methanococcus maripaludis chaperonin (MmCpn), sequence (Q6LX38 1-543): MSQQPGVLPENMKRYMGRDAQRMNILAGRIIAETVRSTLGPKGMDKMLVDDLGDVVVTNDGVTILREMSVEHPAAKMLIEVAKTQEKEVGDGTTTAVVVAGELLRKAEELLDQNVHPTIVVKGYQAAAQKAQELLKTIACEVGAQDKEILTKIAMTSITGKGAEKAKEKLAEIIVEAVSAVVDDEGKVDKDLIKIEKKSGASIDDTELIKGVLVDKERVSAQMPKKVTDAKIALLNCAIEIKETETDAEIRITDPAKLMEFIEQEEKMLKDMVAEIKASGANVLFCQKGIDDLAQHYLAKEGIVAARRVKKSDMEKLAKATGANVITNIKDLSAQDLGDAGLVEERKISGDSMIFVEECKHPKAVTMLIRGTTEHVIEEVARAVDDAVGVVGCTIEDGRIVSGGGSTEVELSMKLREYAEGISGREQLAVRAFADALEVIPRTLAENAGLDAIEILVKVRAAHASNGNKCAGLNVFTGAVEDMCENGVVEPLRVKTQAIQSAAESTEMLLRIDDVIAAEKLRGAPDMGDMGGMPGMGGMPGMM
In short: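 ATPase activity of 50 nM MmCpn was assayed with 30 uM ATP, 10 minutes at 37C, after a 5 min compound preincubation at room temperature. ADP production was read as HTRF emission at 590 and 665 nm.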

[27] = molecular target: Thyrotropin receptor (Homo sapiens) (UniProt P16473); assay: qHTS Assay for Antagonists of the Thyroid Stimulating Hormone Receptor (AID 488980); further: 0% is about no effect
Thyrotropin receptor (Homo sapiens), sequence (P16473 whole entry, looked up): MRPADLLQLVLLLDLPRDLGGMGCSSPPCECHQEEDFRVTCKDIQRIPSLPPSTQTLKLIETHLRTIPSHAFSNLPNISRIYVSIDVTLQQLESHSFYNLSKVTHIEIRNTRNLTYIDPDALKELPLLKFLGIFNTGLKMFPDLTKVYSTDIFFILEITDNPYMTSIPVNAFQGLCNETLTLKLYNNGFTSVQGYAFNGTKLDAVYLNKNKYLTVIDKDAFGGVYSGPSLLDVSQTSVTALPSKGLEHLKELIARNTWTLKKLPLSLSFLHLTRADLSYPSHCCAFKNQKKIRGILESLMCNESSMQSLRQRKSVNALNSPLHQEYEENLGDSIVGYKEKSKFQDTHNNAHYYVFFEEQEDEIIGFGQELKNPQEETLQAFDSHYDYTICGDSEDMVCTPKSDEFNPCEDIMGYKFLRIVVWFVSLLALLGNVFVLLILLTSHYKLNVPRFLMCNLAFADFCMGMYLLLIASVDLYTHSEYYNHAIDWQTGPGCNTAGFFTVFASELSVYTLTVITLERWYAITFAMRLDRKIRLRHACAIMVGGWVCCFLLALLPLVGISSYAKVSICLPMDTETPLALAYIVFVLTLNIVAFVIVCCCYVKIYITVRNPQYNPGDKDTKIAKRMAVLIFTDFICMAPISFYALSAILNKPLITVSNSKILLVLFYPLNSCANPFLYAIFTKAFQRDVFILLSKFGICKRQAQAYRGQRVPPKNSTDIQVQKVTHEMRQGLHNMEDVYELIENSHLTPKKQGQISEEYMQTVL
In short: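 Inhibition of cAMP raised by EC80 TSH (4 nM final) was read by HTRF, with lysate cAMP competing against cAMP-d2 for cryptate antibody after 30 min at room temperature. The cells were transfected HEK293 held in phosphodiesterase inhibitor RO 20-1724 at 70 uM.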

[28] = molecular target: D(1A) dopamine receptor (Homo sapiens) (UniProt P21728); assay: HTS Assay for Allosteric Agonists of the Human D1 Dopamine Receptor: Primary Screen for Agonists (AID 488981); further: 0% is about no effect
D(1A) dopamine receptor (Homo sapiens), sequence (P21728 whole entry, looked up): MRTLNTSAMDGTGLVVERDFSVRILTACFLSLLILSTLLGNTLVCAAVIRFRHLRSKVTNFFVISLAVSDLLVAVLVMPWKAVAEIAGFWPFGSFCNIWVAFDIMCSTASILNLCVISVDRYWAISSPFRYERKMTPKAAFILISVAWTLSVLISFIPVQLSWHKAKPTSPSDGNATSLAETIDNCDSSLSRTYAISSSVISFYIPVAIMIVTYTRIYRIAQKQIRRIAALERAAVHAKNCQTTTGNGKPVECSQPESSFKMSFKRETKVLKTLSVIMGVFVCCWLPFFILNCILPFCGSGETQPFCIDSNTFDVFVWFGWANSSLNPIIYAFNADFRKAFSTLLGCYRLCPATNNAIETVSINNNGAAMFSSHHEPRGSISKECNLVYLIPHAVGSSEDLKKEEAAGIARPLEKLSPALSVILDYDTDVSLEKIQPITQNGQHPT
In short: (§1)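 Tetracycline-induced HEK293 T-REx cells force-coupled to calcium signalling were incubated overnight at 30 C and dye-loaded at room temperature. Calcium flux over 180 s after compound addition flagged agonists; a further 180 s read after EC20 dopamine flagged potentiators.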

[29] = molecular target: D(1A) dopamine receptor (Homo sapiens) (UniProt P21728); assay: HTS Assay for Allosteric Agonists of the Human D1 Dopamine Receptor: Primary Screen for Potentiators (AID 488982); further: 0% is about no effect
In short: as §1

[30] = molecular target: D(1A) dopamine receptor (Homo sapiens) (UniProt P21728); assay: HTS Assay for Allosteric Agonists of the Human D1 Dopamine Receptor: Primary Screen for Antagonists (AID 488983);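 further: calcium flux response to an EC80 dopamine challenge measured with no-wash dye; on the % scale 0 is the no-effect control and ±100 the full control effect; nearly all actives have a fitted effect of over 65% in size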
In short: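 Calcium flux readout, no-wash dye, inducible HEK293 T-REx D1 line (force-coupled). Compound added after 10 s baseline, 180 s kinetic read; then dopamine at EC80, further 180 s read.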

[31] = Validation screen for small molecules that induce genotoxicity in human embryonic kidney (HEK293T) cells expressing luciferase-tagged ELG1 (AID 493106); further: potency means the concentration at half of the fitted maximal effect
In short: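 qHTS format; 2,000 HEK293T ELG1-luc cells/well; 23 nL compound via pin tool; 16 hr, 37 °C/5% CO2; ONE-Glo, 30 min RT; luminescence read.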

[32] = molecular target: Thyrotropin-releasing hormone receptor (Homo sapiens) (UniProt P34981); assay: qHTS for Small Molecule Agonists and Allosteric Enhancers of Human TRH Receptor: Validation Screen for Agonists (AID 493127;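 active means calcium activation more than 3 SD above the typical response in the agonist read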;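 further: intracellular calcium rise by fluo-8 fluorescence before TRH EC20 addition; 0% is about no effect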); details: TRH receptor agonist cell assay; at 2 µM; stronger effect = higher value
In short: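 Read-out: intracellular calcium release measured kinetically by FDSS (fluo-8, ex 480/em 530 nm), 1 reading/s after a 10-cycle baseline. TRHR cells, 2000/well, cultured 18 h at 33.5C, dye-loaded at room temp. Compound-evoked positive calcium signal flags agonists.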

Cc1cccc(/C=C/c2ccccc2)n1
55.9%: max response ([2]; measured here: lipid channel max response)
inactive: outcome [1] | activity change, negative = inhibition ([2]; at 57.5 µM (top of the series)) 1.78% | Potency [3] | Potency [4] | Potency [5] | Potency [6] | Potency [7] | Potency [8] | Potency [9] | Potency [10] | outcome [11] | Potency [12] | outcome [13] | outcome [14] | Potency [15] | Potency [16] | Potency [17] | Potency [18] | outcome [19] | outcome [20] | outcome [21] | outcome [22] | Potency [23] | Potency [24] | Potency [25] | outcome [26] | outcome [27] | outcome [28] | outcome [29] | outcome [30] | activation [32] -7%
active: Potency [31] 4.11 µM
54.4%: max response ([2]; measured here: cell count channel max response)
